# Source: publication PMC4336329 (PLoS ONE, 2015)
# In all, about 310,000 compounds went through this assay and about 14,000 (4.5%) showed an effect of 50% or more. Effects have a minus sign here. This excerpt belongs to a sample that is enriched for strong results.
# Target: human ether-à-go-go-related gene (hERG) potassium channel (human, UniProt Q12809)
# Test: primary screen, population patch clamp on CHO cells stably expressing hERG; higher = less effect of the substance
# 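Further: peak tail current of the secondary pulse compared with the same well before compound.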
# Sequence of human ether-à-go-go-related gene (hERG) potassium channel (Q12809 whole entry, looked up): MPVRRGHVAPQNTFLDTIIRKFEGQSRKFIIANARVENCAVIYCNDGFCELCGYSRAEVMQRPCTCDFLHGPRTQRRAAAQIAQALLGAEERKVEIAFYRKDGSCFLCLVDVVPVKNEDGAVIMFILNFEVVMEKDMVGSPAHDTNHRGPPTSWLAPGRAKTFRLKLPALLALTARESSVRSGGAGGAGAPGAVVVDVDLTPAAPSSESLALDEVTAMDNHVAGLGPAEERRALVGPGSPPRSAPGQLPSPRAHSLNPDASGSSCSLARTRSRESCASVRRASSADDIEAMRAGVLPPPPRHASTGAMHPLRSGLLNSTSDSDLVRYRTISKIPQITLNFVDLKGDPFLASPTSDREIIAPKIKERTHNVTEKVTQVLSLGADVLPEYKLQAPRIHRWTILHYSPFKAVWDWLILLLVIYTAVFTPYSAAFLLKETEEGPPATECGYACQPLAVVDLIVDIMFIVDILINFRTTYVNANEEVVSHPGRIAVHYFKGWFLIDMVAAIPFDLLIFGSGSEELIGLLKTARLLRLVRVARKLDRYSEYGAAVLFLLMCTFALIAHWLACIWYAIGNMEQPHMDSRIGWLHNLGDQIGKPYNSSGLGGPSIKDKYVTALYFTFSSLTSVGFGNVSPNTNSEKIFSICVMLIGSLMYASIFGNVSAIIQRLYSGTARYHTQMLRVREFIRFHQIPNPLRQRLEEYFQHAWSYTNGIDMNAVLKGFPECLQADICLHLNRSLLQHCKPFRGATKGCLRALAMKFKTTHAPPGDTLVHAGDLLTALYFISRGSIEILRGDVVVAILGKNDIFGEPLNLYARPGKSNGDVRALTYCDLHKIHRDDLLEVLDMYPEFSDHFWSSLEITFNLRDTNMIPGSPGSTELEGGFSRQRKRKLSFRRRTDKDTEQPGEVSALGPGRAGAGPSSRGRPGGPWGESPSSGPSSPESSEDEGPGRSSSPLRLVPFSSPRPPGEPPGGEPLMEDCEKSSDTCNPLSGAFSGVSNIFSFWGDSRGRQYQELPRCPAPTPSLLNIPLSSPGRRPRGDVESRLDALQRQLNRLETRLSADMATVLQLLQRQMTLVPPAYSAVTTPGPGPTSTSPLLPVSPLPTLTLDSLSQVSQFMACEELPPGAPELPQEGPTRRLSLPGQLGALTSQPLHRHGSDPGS
row,SMILES,"hERG current change (%, negative = inhibition) at 10uM"
1,COc1ccc(CNC(=O)C2CCN(C(=O)Cc3ccccc3)CC2)cc1,-13.5%
2,CC(=O)c1c(C)nn(CC(=O)NC2CCCN(Cc3ccc(CC(C)C)cc3)C2)c1C (stereo not drawn),-73.4%
3,Cc1cc(C)cc(NC(=S)N2CCN(C(=O)c3ccco3)CC2)c1,-0.347%
4,O=C1OC(Nc2cc(Br)cc3cccnc23)c2ccccc21 (stereo not drawn),-9.92%
5,O=C(Cn1cc(-c2nnnn2-c2ccc(Cl)cc2)c(=O)c2ccccc21)c1ccccc1,4.29%
6,CN(C)S(=O)(=O)c1ccc(C(=O)OCc2ccc(C#N)cc2)cc1,-11.1%
7,O=C(Nc1nc2ccccc2n1CCN1CCCC1)C1CCCCC1,-58.6%
8,COC(=O)/C(=C\c1cc(OC)c(OC)c(OC)c1)c1nc2ccccc2[nH]1.Cl,19%
9,CCN1C(=O)c2cccc3c(S(=O)(=O)NCC4CCCO4)ccc1c23 (stereo not drawn),1.95%
10,CCc1cccc2c(C(=O)CCl)c[nH]c12,-14.3%
11,Cc1ccc(C(=O)N/C(=C/c2ccc(-c3cccc([N+](=O)[O-])c3)o2)C(=O)NC(C)C)cc1,-30.8%
12,O=C(COC(=O)/C=C/c1cccs1)Nc1nc(-c2ccccc2)cs1,12.1%
13,Cc1cc(S(=O)(=O)NCC(C)C)ccc1OCC(=O)NCc1ccco1,-73.4%
14,Nc1ccncc1,5%
15,COc1cc(/C=C2\S/C(=N/S(=O)(=O)c3ccccc3)NC2=O)c([N+](=O)[O-])cc1OC,4.25%
16,Nc1c(N(CCC2=CCCCC2)C(=O)COc2ccc(F)cc2)c(=O)[nH]c(=O)n1Cc1ccccc1,-6.12%
17,COC(=O)c1ccccc1NC(=O)c1cccs1,1.38%
18,O=C(Cc1ccc(Br)cc1)NCCc1ccc(F)cc1,11.3%
19,CCc1ccc(NC(=O)CN2CCC(C(=O)c3ccc(OC)cc3)CC2)cc1,-62.8%
20,COc1ccccc1-c1ccc(=O)n(CC(=O)NC2CCc3ccccc32)n1 (stereo not drawn),5.88%
21,O=C(N/C(=C/c1ccc(Br)cc1)C(=O)N1CCCC1)c1ccccc1F,-71.5%
22,CCN1CCN(CCCNC(=O)CCc2nc(-c3ccc(OC)cc3)no2)CC1,-2.35%
23,Cc1cc(C(=O)N/N=C/c2c(C)nn(-c3ccccc3)c2C)c(C)o1,3.8%
24,Cc1ccc(OCCNC(=O)CCC(=O)N2CCOCC2)cc1,15.9%
